From PubChem BioAssay AID651558 (National Center for Advancing Translational Sciences (NCATS), 2012)
The whole screen tested about 1,200 compounds, of which about 480 (40%) were called active. About 29% were inconclusive and are not listed. The call rests on the fitted dose curve; in most records, active means well fitted inhibition curve with a large enough effect; inconclusive means small, poorly fitted or top-dose-only effect; inactive means no such curve, though single readings can be large or run the other way. The list shows a part of the results.

assay: qHTS Assay to Find Inhibitors of Chronic Active B-Cell Receptor Signaling: Hit Validation in Primary Screen; conditions: ABC-DLBCL IkB-luc/CBR ratio luminescence, 4 h; series mostly up to 46.1 µM; further: nearly all actives have a fitted effect of over 75% in size
How it was run: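 Concentration series (3 nM to 46 uM) tested on TMD8 cells induced with doxycycline for 4 h. Filter-corrected green (IkBa fusion) over red (unfused) luciferase signal; Data were normalised to 10 uM MG-132 and untreated cell wells.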
Potency means the concentration at half of the fitted maximal effect.

Potency, inactive:
CCOc1c(Cl)cc(CNCC(C)C)cc1OC
C(=N\Nc1nc2ccccc2[nH]1)/C1CCCCC1
O=[N+]([O-])c1cc(/C=N/O)ccc1Sc1ccccc1
Oc1ccc(NCc2cccc(OCc3ccccc3)c2)cc1
O=C(CSc1cccc[n+]1[O-])c1ccccc1Br
COc1cc2c(cc1OC)C(/C(C#N)=N\O)=NC(C)(C)C2
Cc1csc(NC(=S)Nc2cccc(Cl)c2)n1
CCOc1cccc(/C=C/c2ccc3cccc(O)c3n2)c1OC
N#C/C(=C\c1ccc(Cl)cc1)c1nc2ccccc2o1
N#CC(C(=S)Nc1ccccc1)c1nc2ccccc2[nH]1 (stereo unspecified)
COc1ccc(C2=NN(C(C)=O)C(c3cccs3)C2)cc1OC (stereo unspecified)
COc1cc2c(c(OC)c1OC)C(c1ccc(C)cc1)CC(=O)O2 (stereo unspecified)
COc1ccccc1NS(=O)(=O)c1cccc(C(=O)N/N=C/c2cn(-c3ccccc3)nc2-c2ccccc2)c1
COc1ccc(CC2(CO)CCN(Cc3cccc4nccnc34)CC2)cc1
O=C(/C=C/c1ccc(-c2ccccc2[N+](=O)[O-])o1)c1ccccc1
C[C@@H]1C[C@H]2[C@@H]3C[C@H](F)C4=CC(=O)C=C[C@]4(C)[C@@]3(F)[C@@H](O)C[C@]2(C)[C@@]1(O)C(=O)CO
Cc1cccc(NS(=O)(=O)c2ccc(C3CCCCC3)cc2)n1
N#CC1=C(S)N(c2ccc(F)cc2)C(c2ccco2)NC1=O (stereo unspecified)
NC(=S)NN=C1c2ccccc2-c2ccccc21
Cc1c(C(=O)Oc2cccc3cccnc23)oc2ccccc12
S=C(Nc1ccccc1)c1nc2ccccc2s1
CCN(CC)c1ccc(Nc2cc3n(c(=O)n2)CCc2cc(OC)c(OC)cc2-3)cc1
CC1=NN(C(N)=S)C(=O)C1N=Nc1ccc(F)cc1 (stereo unspecified)
COc1ccccc1CNC(=O)CSc1ccc(C)cc1
CCNC(=S)NNc1ccccc1
Fc1ccc(/C=N/NC(=S)Nc2cccnc2)cc1
C=CCN(CC=C)C(=S)NC(=O)c1ccc(OC)cc1
CCCCn1c(=O)c(F)cn(Cc2ccc(OC)c([N+](=O)[O-])c2)c1=O
CCNC(=S)N/N=C(\C)c1ccc(Cl)s1

Potency, active:
Cc1cc(=O)oc2cc(OCC3CC(c4ccccc4Cl)=NO3)ccc12 (stereo unspecified) 2590 nM
Cc1nn(-c2ccccc2)c(C)c1/C=N/NC(=O)c1cc(-c2cccs2)[nH]n1 3260 nM
COc1cc(-c2noc(C)c2C#Cc2ccsc2)cc(OC)c1OC 8200 nM
COc1cc(OC)c2c(-c3cccc(-c4ccc(O)cc4)c3)cc(=O)oc2c1 2590 nM
O=C(N/N=C/C(Br)=C\c1ccccc1)c1n[nH]c2c1CCC2 2060 nM
CCOc1cc(C(=O)N/N=C/C(Br)=C/c2ccccc2)cc(OCC)c1OCC 2590 nM
CCCc1nnc(NC(=S)Nc2ccccc2)s1 164 nM
COc1cc(OC)c2c(-c3cccc(-c4cccc(N)c4)c3)cc(=O)oc2c1 6510 nM
CCOc1c(Br)cc(CNc2ccc3c(c2)OCCO3)cc1OC 10300 nM
CCOc1cc(NC(=O)CCl)c(OCC)cc1NC(=O)CCl 5800 nM
CSc1nc(SCC(=O)NCc2ccco2)c2c3c(sc2n1)COC(C)(C)C3 20600 nM
Cc1ccc(-c2cc(C(=O)N/N=C/c3c(C)nn(-c4ccccc4)c3C)[nH]n2)cc1 2310 nM
COc1ccccc1C1=NOC(COc2ccc3c(C)cc(=O)oc3c2)C1 (stereo unspecified) 8200 nM
Cc1ccc(NC(=S)NNC(=S)Nc2ccc(C)cc2C)cc1 1840 nM
COc1ccc(C2CC(=O)Nc3cc(OC)c(OC)cc32)cc1Br (stereo unspecified) 20600 nM
COc1cc(-c2noc(C)c2C#Cc2ccc(N)cc2)cc(OC)c1OC 2910 nM
COc1cc(OC)c2c(-c3cccc(-c4sccc4C(C)=O)c3)cc(=O)oc2c1 5170 nM
CNC(=S)N/N=C1\C(=O)c2cccc3cccc1c23 18400 nM
Cn1cccc1/C=C1\SC(=Nc2ccc(O)cc2)NC1=O 1030 nM
COc1cc(OC)cc(C(=O)N[C@H](C(=O)Nc2nc3ccccc3[nH]2)C(C)C)c1 1840 nM
CCc1nnc(NC(=S)Nc2ccccc2)s1 651 nM
Cc1nn(-c2ccccc2)c(C)c1/C=N/NC(=O)c1cc(-c2ccccc2)n[nH]1 2310 nM
CC(/C=N/NC(=O)c1n[nH]c2c1CCC2)=C\c1ccccc1 580 nM
Cc1cccc(C(=O)N[C@H](C(=O)Nc2nc3ccccc3[nH]2)C(C)C)c1 3260 nM
CCOc1cc(CNc2ccc3c(c2)OCCO3)cc(Br)c1OCC 5170 nM
O=C1NC(=Nc2ccc(O)cc2)S/C1=C\C=C\c1ccco1 2910 nM
CCOC(=O)C(C)N1C(=O)S/C(=C/c2ccc3c(c2)n(C)c(=O)n3C)C1=O (stereo unspecified) 18400 nM
COc1cc2c(cc1OC)C(c1ccc(OC)c(OC)c1OC)CC(=O)N2 (stereo unspecified) 23100 nM
COc1cc(OC)c2c(-c3cccc(-c4ccc(OC)c(F)c4)c3)cc(=O)oc2c1 1160 nM
Cc1c(CCC(=O)N2CCC[C@H]2C(=O)O)c(=O)oc2cc3oc4c(c3cc12)CCCC4 23100 nM
COc1ccc(C(=O)N[C@H](C(=O)Nc2nc3ccccc3[nH]2)C(C)C)cc1 5800 nM
O=C(N/N=C/c1ccc(Cl)cc1)c1sccc1OCc1ccc(F)cc1 5170 nM
COc1cc(OC)c2c(-c3cccc(-c4ccc(NC(C)=O)cc4)c3)cc(=O)oc2c1 2590 nM
COc1ccc(-c2cccc(-c3cc(=O)oc4cc(OC)cc(OC)c34)c2)cc1 1160 nM
Cc1cc(Cl)n2c(nc3ccccc32)c1C#N 1840 nM
COc1cc(OC)c2c(-c3cccc(-c4ccc(N(C)C)cc4)c3)cc(=O)oc2c1 2060 nM
Cc1[nH][nH]c(=O)c1C(c1c(C)[nH][nH]c1=O)c1cn(Cc2ccc(F)cc2)c2ccccc12 14600 nM
